Source: PubChem BioAssay (National Center for Advancing Translational Sciences (NCATS))
Rows were chosen to be rich in hits. Some 7.6% of all compounds tested hit in one or more screens of this group.
SW480 rerep: A quantitative high throughput screen for small molecules that induce DNA re-replication in SW480 colon adenocarcinoma cells | SW480 DNA re-replication, Hoechst DNA content imaging, 48 h | Potency, µM (top dose mostly 46.1 µM), without a hit: at the top dose re-replication activation, most hits filed as activators | 1.8% of 340,000 active | AID 624297, 2012; further: potency means the concentration at half of the fitted maximal effect; % of control where 0% means no effect; nearly all actives have a fitted effect of over 55% in size
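SW480 cells exposed to compounds for 48 hr at 37 C, 5% CO2, then Hoechst-stained 40 min. Nuclear DNA content imaged by fluorescence scanning (405 nm excitation, 500-530 nm emission); re-replication scored as increased high-intensity nuclei.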
KCNH2 3.1 block: qHTS for Inhibitors of KCHN2 3.1: Mutant qHTS. U2OS KCNH2 3.1, thallium flux FluxOr; stronger effect = lower value. Potassium voltage-gated channel subfamily H member 2, brain isoform KCNH2 3.1 (human). activity change, % (tested at about 1.8 µM). 0.95% of 340,000 active. AID 720553, 2013;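 active means maximum activity change below -70%; inconclusive means maximum activity change from -70% to -50%; inactive means maximum activity change above -50%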;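 further: thallium influx rate constant from kinetic fluorescence after stimulation buffer; on the % scale 0 is the no-effect control and ±100 the full control effect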
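Virally transduced U2OS (3.1 isoform, 4 h infection in dark at RT) → overnight 37 C → FluxOr + Red40 in HBSS/HEPES, 45 min → stimulation buffer, 2 min kinetic read → rate constant vs DMSO controls.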
KB-3-1 cytotox: qHTS assay for MDR1-selective chemotherapeutics: Primary screen using the parental adenocarcinoma cell KB-3-1. KB-3-1 viability, CellTiter-Glo ATP luminescence, 72 h. Potency, µM (doses to about 46.1 µM), usual class: cytotoxic. 1.4% of 400,000 active; further: potency means the concentration at half of the fitted maximal effect; on the % scale 0 is the no-effect control and ±100 the full control effect; nearly all actives have a fitted effect of over 60% in size
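Parental KB-3-1 adenocarcinoma cells in phenol-red-free DMEM with 10% FBS were pin-treated with compounds at several concentrations, incubated 72 h at 37 °C, and viability read by CellTiter-Glo luminescence; concentration-effect curves were fitted after normalization.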
KCNH2 WT inh: qHTS for Inhibitors of KCHN2 3.1: Wildtype qHTS; U2OS, BacMam KCNH2, thallium flux FluxOr; stronger effect = lower value; AID 720551, 2013; 0.37% of 340,000 active; activity change, % at 1.84 µM; Voltage-gated inwardly rectifying potassium channel KCNH2 (Homo sapiens), Q12809;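 active means maximum activity change below -70%; inconclusive means maximum activity change between -70% and -50%; inactive means maximum activity change above -50%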; further: on the % scale 0 is the no-effect control and ±100 the full control effect
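U2OS cells transduced with wild-type KCNH2 virus are loaded with FluxOr dye for 45 min, and thallium flux is measured in kinetic reads before and after stimulation buffer. Rate constants are normalized to DMSO controls.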
MCF10A rerep: A quantitative high throughput screen for small molecules that induce DNA re-replication in MCF 10a normal breast cells; MCF 10A DNA re-replication, Hoechst nuclear intensity, 48 h; Potency, µM (top dose mostly 46.1 µM), for the others: at the top dose activity, positive = re-replication, hits mostly activators; 2.9% of 350,000 active; AID 624296, 2012; further: potency means the concentration at half of the fitted maximal effect; % of control where 0% means no effect; nearly all actives have a fitted effect of over 50% in size
KB-V1 cytotox: qHTS assay for MDR1-selective chemotherapeutics: Primary screen using the drug-selected MDR subline cells KB-V1. 3.4% of 400,000 active. AID 1347076, 2019. Potency, µM (series often up to 46.1 µM), usual class: cytotoxic. KB-V1 MDR cells viability, CellTiter-Glo, 72 h; further: potency means the concentration at half of the fitted maximal effect; on the % scale 0 is the no-effect control and ±100 the full control effect; nearly all actives have a fitted effect of over 60% in size
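KB-V1 MDR subline cells in DMEM (phenol-red free, 10% FBS) exposed to compounds in qHTS concentration series for 72 h at 37 degrees C. Viability read by CellTiter-Glo luminescence; concentration-effect curves fitted after normalization and correction.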
Starred values were filed as active, the others as inactive. Unless noted, the call rests on the fitted dose curve; in most records, active means well fitted curve in the direction sought with a large enough effect; inconclusive means small, poorly fitted or top-dose-only effect, or another doubt; inactive means no such curve, though single readings can be large; an effect the other way counts as inactive or inconclusive.

What do the screens show for `S=C(Nc1ccc(N2CCOCC2)cc1)Nc1ccc2snnc2c1`?
SW480 rerep: 0.2%; KCNH2 3.1 block: -3.6; KB-3-1 cytotox: inactive; KCNH2 WT inh: -12.5; MCF10A rerep: -1.5%; KB-V1 cytotox: inactive

How did CC(C)CN(C(=O)c1ccc(S(=O)(=O)N2CCOCC2)cc1)C1CCS(=O)(=O)C1 (stereo not drawn) do in these assays?
SW480 rerep: 5.9%; KCNH2 3.1 block: -10.4; KB-3-1 cytotox: inactive; KCNH2 WT inh: -1.6; MCF10A rerep: 14.8%; KB-V1 cytotox: inactive

How did O=C(CNC(=O)C1CCCCC1)NC1CCCCC1 do in these assays?
SW480 rerep: -1.3%; KCNH2 3.1 block: 1.0; KB-3-1 cytotox: inactive; KCNH2 WT inh: 0.3; MCF10A rerep: 0.3%; KB-V1 cytotox: inconclusive

How did COc1ccc(-c2nc3cnccn3c2NCc2ccccc2)cc1SC1CCCCC1 do in these assays?
SW480 rerep: inconclusive; KCNH2 3.1 block: 1.1; KB-3-1 cytotox: inactive; KCNH2 WT inh: 3.8; MCF10A rerep: 11.6µM*; KB-V1 cytotox: inactive

How did COc1ccc(NS(=O)(=O)c2cc(C(=O)NNC(=O)c3ccncc3)ccc2OC)c(OC)c1 do in these assays?
SW480 rerep: -6.4%; KCNH2 3.1 block: -9.1; KB-3-1 cytotox: inactive; KCNH2 WT inh: -1.3; MCF10A rerep: -17.2%; KB-V1 cytotox: inactive

Results for c1ccc2[nH]c(SCc3ccc(-c4nnco4)cc3)nc2c1 ?
SW480 rerep: -7.1%; KCNH2 3.1 block: -2.6; KB-3-1 cytotox: inactive; KCNH2 WT inh: -6.1; MCF10A rerep: -3.9%; KB-V1 cytotox: inactive

What do the screens show for `CN(C(=O)c1ccccc1C(=O)OCC(=O)Nc1cccc(Br)c1)c1ccccc1`?
SW480 rerep: -26.1%; KCNH2 3.1 block: -14.2; KB-3-1 cytotox: inactive; KCNH2 WT inh: -38.6; MCF10A rerep: -2.9%; KB-V1 cytotox: inactive

What do the screens show for `CC(=O)N1c2ccc3ccccc3c2C(C)CC12CCCCC2` (stereo not drawn)?
SW480 rerep: -2.3%; KCNH2 3.1 block: 4.8; KB-3-1 cytotox: inactive; KCNH2 WT inh: -4.4; MCF10A rerep: inconclusive; KB-V1 cytotox: inactive

How did CCc1cc(-c2n[nH]c(C)c2-c2ccccc2Cl)c(O)cc1OC do in these assays?
SW480 rerep: 10.1%; KCNH2 3.1 block: -8.6; KB-3-1 cytotox: inactive; MCF10A rerep: inconclusive; KB-V1 cytotox: inactive

How did CN(C)S(=O)(=O)c1ccc(N2CCCC2)c(C(=O)N2CCN(c3ccc([N+](=O)[O-])cc3)CC2)c1 do in these assays?
SW480 rerep: 1.8%; KCNH2 3.1 block: -115.9*; KB-3-1 cytotox: inactive; KCNH2 WT inh: -82.8*; MCF10A rerep: 3.1%; KB-V1 cytotox: inactive

Results for CC(=O)c1cccc(NC(=O)C(Cc2ccccc2)NS(=O)(=O)c2ccc(Br)s2)c1 (stereo not drawn) ?
KB-3-1 cytotox: inactive; KB-V1 cytotox: inactive

What do the screens show for `C[C@H](O)[C@@H]1CN2CCc3c([nH]c4ccc(-c5ccc6c(c5)OCO6)cc34)[C@@H]2C[C@@H]1N(C)C(=O)NC1CCCCC1`?
KCNH2 3.1 block: -2.4; KB-3-1 cytotox: 0.581µM*; KCNH2 WT inh: inconclusive; KB-V1 cytotox: inconclusive

What do the screens show for `Cc1cccc(-c2noc(CNC(=O)c3ccoc3C)n2)c1`?
SW480 rerep: 27.0%; KCNH2 3.1 block: 1.1; KB-3-1 cytotox: inactive; KCNH2 WT inh: 10.5; MCF10A rerep: 20.6µM*; KB-V1 cytotox: inactive

How did COc1ccccc1NC1=C(Cl)C(=O)N(c2ccccc2)C1=O do in these assays?
SW480 rerep: 10.3µM*; KCNH2 3.1 block: -5.3; KB-3-1 cytotox: inactive; KCNH2 WT inh: 5.4; MCF10A rerep: -3.0%; KB-V1 cytotox: inactive

How did Brc1ccccc1-c1nnc2sc(-c3ccc4c(c3)OCCO4)nn12 do in these assays?
SW480 rerep: inconclusive; KCNH2 3.1 block: 1.1; KB-3-1 cytotox: inactive; KCNH2 WT inh: -3.2; MCF10A rerep: 6.51µM*; KB-V1 cytotox: inconclusive

How did O=C(Nc1cc(Oc2ccc(Cl)cc2)cc([N+](=O)[O-])c1)c1ccco1 do in these assays?
SW480 rerep: -0.1%; KCNH2 3.1 block: inconclusive; KB-3-1 cytotox: inactive; KCNH2 WT inh: 4.6; MCF10A rerep: 16.4µM*; KB-V1 cytotox: inactive

How did CCOc1cc(/C=N/N=C(/N)c2nonc2N)cc(Br)c1OCc1ccc(Cl)cc1 do in these assays?
SW480 rerep: inconclusive; KCNH2 3.1 block: -3.9; KB-3-1 cytotox: inconclusive; KCNH2 WT inh: -12.2; MCF10A rerep: inconclusive; KB-V1 cytotox: inconclusive

Results for COc1ccc(S(=O)(=O)N2CCC(NC(=O)Nc3ccc(C)cc3)CC2)cc1 ?
SW480 rerep: 1.3%; KCNH2 3.1 block: 5.9; KB-3-1 cytotox: inactive; KCNH2 WT inh: -2.6; MCF10A rerep: 0.1%; KB-V1 cytotox: 18.4µM*

How did CC1(S(=O)(=O)O)CC(=O)c2ccccc2C1=O (stereo not drawn) do in these assays?
SW480 rerep: 14.6µM*; KCNH2 3.1 block: -6.3; KB-3-1 cytotox: inconclusive; KCNH2 WT inh: -13.1; MCF10A rerep: inconclusive; KB-V1 cytotox: inactive

How did O=C(Oc1c(Cl)cc(Cl)c2cccnc12)c1cccc([N+](=O)[O-])c1 do in these assays?
SW480 rerep: inconclusive; KCNH2 3.1 block: 7.8; KB-3-1 cytotox: 14.6µM*; KCNH2 WT inh: 0.1; MCF10A rerep: 10.3µM*; KB-V1 cytotox: inactive

Results for N#Cc1cccc2c1-c1ccccc1/C2=N/NC(N)=S ?
SW480 rerep: 24.2%; KCNH2 3.1 block: -6.6; KB-3-1 cytotox: inconclusive; KCNH2 WT inh: 4.0; MCF10A rerep: inconclusive; KB-V1 cytotox: inconclusive

Results for Cc1ccc(NC(=O)CCNC(=O)Cn2cnc3ccccc3c2=O)cc1F ?
SW480 rerep: -3.4%; KCNH2 3.1 block: -6.3; KB-3-1 cytotox: inactive; KCNH2 WT inh: -10.3; MCF10A rerep: -3.2%; KB-V1 cytotox: inactive

How did COc1ccc(C(CCNCc2ccc(N(C)C)cc2)C(C)C)cc1 (stereo not drawn) do in these assays?
SW480 rerep: inconclusive; KCNH2 3.1 block: -10.6; KB-3-1 cytotox: inactive; KCNH2 WT inh: 13.7; MCF10A rerep: inconclusive; KB-V1 cytotox: 16.4µM*

What do the screens show for `COc1ccc(C2=NN(C(=O)COC(=O)c3ccc(S(C)(=O)=O)c([N+](=O)[O-])c3)C(c3ccco3)C2)cc1` (stereo not drawn)?
SW480 rerep: 11.6µM*; KCNH2 3.1 block: -9.5; KB-3-1 cytotox: inconclusive; KCNH2 WT inh: -11.3; MCF10A rerep: inconclusive; KB-V1 cytotox: inconclusive

What do the screens show for `FC(F)(F)c1cc(-c2ccco2)nc(N2CCN(Cc3ccccc3)CC2)n1`?
SW480 rerep: 3.5%; KCNH2 3.1 block: -14.9; KB-3-1 cytotox: inactive; KCNH2 WT inh: 18.4; MCF10A rerep: 12.6µM*; KB-V1 cytotox: inactive

What do the screens show for `Cc1ccc(SCC(=O)NNC(=O)c2cncc(Br)c2)cc1`?
SW480 rerep: -2.4%; KCNH2 3.1 block: -3.0; KB-3-1 cytotox: inactive; KCNH2 WT inh: -0.4; MCF10A rerep: -3.3%; KB-V1 cytotox: inactive
